Activity calls are given as the source filed them.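 The calls were made as follows, unless noted: active = compounds that lower survival of HCT116 colon cancer cells in the luminescence readout, no numeric limit stated; inactive = the rest.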 Peptide text beside a SMILES is read from it.
Experiment: HCT116 colon cancer cell growth inhibition, primary screen, CellTiter-Glo luminescence, NPC library (AID 1117342)
Conditions: at 20 µM (top of the series)
For `O=C(Nc1ccc([N+](=O)[O-])cc1Cl)c1cc(Cl)ccc1O`, the inhibition of viability was 107% (active). In the case of `CNC[C@H](O)c1cccc(O)c1`, the inhibition of viability is reported as 3.8% (inactive). For `O=NN(CCCl)C(=O)NCCCl`, the inhibition of viability was -16.5% (inactive). In the case of `COc1ccnc(CS(=O)c2nc3ccc(OC(F)F)cc3[nH]2)c1OC` (stereo unspecified), the inhibition of viability is reported as 5.27% (inactive). For `COc1ccc2cc3[n+](cc2c1OC)CCc1cc2c(cc1-3)OCO2`, the inhibition of viability was 84% (active). With `CN(Cc1cc(Br)cc(Br)c1N)C1CCCCC1` the inhibition of viability was 80.7% (active). In the case of `O=C(NC(Cc1cc(=O)[nH]c2ccccc12)C(=O)O)c1ccc(Cl)cc1` (stereo unspecified), the inhibition of viability is reported as 3.17% (inactive). With `NC(=O)NO` the inhibition of viability was 23.9% (inactive). With `Cc1ccc(S(=O)(=O)NC(=O)NN2CC3CCCC3C2)cc1` (stereo unspecified) the inhibition of viability was -22.6% (inactive). For `OC[C@H]1O[C@@H](O[C@@H]2[C@@H](CO)O[C@](O)(CO)[C@H]2O)[C@H](O)[C@@H](O)[C@H]1O`, the inhibition of viability was 10% (inactive). With `NNc1nncc2ccccc12` the inhibition of viability was 4.9% (inactive). With `CCOC(=O)C(C)(C)Oc1ccc(Cl)cc1` the inhibition of viability was -9.77% (inactive). In the case of `CC(=O)Oc1ccccc1C(=O)O`, the inhibition of viability is reported as -5.9% (inactive). For `NC(=O)c1ncn([C@@H]2O[C@H](CO)[C@@H](O)[C@H]2O)n1`, the inhibition of viability was -15.3% (inactive). In the case of `CN(C)c1ccc(C(=C2C=CC(=[N+](C)C)C=C2)c2ccc(N(C)C)cc2)cc1`, the inhibition of viability is reported as 103% (active). With `Cn1cnc2c1c(=O)[nH]c(=O)n2C` the inhibition of viability was 6.3% (inactive). With `COc1ccc(CCN(C)CCCC(C#N)(c2ccc(OC)c(OC)c2)C(C)C)cc1OC` (stereo unspecified) the inhibition of viability was 27.3% (inactive). For `O=c1oc2c(O)c(O)cc3c(=O)oc4c(O)c(O)cc1c4c23`, the inhibition of viability was 19.7% (inactive). With `CN(C)CCc1c[nH]c2ccc(CS(=O)(=O)N3CCCC3)cc12` the inhibition of viability was 1.33% (inactive). In the case of `COc1cc([C@H]2Oc3cc([C@H]4Oc5cc(O)cc(O)c5C(=O)[C@@H]4O)ccc3O[C@@H]2CO)ccc1O`, the inhibition of viability is reported as 18.7% (inactive). For `C/C=C(/C(=C/C)c1ccc(O)cc1)c1ccc(O)cc1`, the inhibition of viability was 101% (active). For `O=C(O)c1cn(-c2ccc(F)cc2)c2cc(N3CCNCC3)c(F)cc2c1=O`, the inhibition of viability was 29.7% (inactive). In the case of `CN1C(C(=O)Nc2ccccn2)=C(O)c2sccc2S1(=O)=O`, the inhibition of viability is reported as 8.2% (inactive). For `COC(=O)Nc1nc2ccc(S(=O)c3ccccc3)cc2[nH]1` (stereo unspecified), the inhibition of viability was 92.2% (active). For `NCC1CCC(C(=O)O)CC1` (stereo unspecified), the inhibition of viability was -10.3% (inactive). For `NC(CO)C(=O)NNCc1ccc(O)c(O)c1O` (stereo unspecified), the inhibition of viability was 84.4% (active). For `Nc1nc(=S)c2[nH]cnc2[nH]1`, the inhibition of viability was 96.4% (active). In the case of `O=c1c(-c2ccc(O)cc2)coc2cc(O)cc(O)c12`, the inhibition of viability is reported as -0.9% (inactive). In the case of `CC1(C)NC(=O)N(c2ccc([N+](=O)[O-])c(C(F)(F)F)c2)C1=O`, the inhibition of viability is reported as 8.8% (inactive). For `C1CCC(C(CC2CCCCN2)C2CCCCC2)CC1` (stereo unspecified), the inhibition of viability was 100% (active). For `N[C@@H](Cc1ccc(O)c(O)c1)C(=O)O`, the inhibition of viability was 49.9% (inactive). With `Cc1oncc1C(=O)Nc1ccc(C(F)(F)F)cc1` the inhibition of viability was 38.7% (inactive). In the case of `NS(=O)(=O)c1cc2c(cc1Cl)NC(C(Cl)Cl)NS2(=O)=O` (stereo unspecified), the inhibition of viability is reported as -37.1% (inactive). In the case of `CCCOc1ccc2nc(NC(=O)OC)[nH]c2c1`, the inhibition of viability is reported as 57.5% (active). In the case of `Cc1cc(C2CCCCC2)n(O)c(=O)c1`, the inhibition of viability is reported as 75.1% (active). For `COC(=O)[C@H](Cc1ccccc1)NC(=O)[C@@H](N)CC(=O)O` (H-Asp-Phe-OMe), the inhibition of viability was 5% (inactive). In the case of `CC1=CC(=O)c2ccccc2C1=O`, the inhibition of viability is reported as 37.5% (inactive). With `CCOC(=O)C1=C[C@]2(CC)CCCN3CCc4c(n1c1ccccc41)[C@@H]32` the inhibition of viability was -3.2% (inactive).

Experiment: reduced SW480 viability measured with CellTiter-Glo, NPC library, primary (AID 1117343;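 active = compounds that lower viability of the colon cancer cells in the luminescence readout, with no numeric limit stated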)
Conditions: CellTiter-Glo luminescence; at 20 µM (top of the series)
With `O=C(Nc1ccc([N+](=O)[O-])cc1Cl)c1cc(Cl)ccc1O` the viability decrease (inhibition) was 120% (active). With `CNC[C@H](O)c1cccc(O)c1` the viability decrease (inhibition) was 12.3% (inactive). In the case of `O=NN(CCCl)C(=O)NCCCl`, the viability decrease (inhibition) is reported as 18.8% (inactive). In the case of `COc1ccnc(CS(=O)c2nc3ccc(OC(F)F)cc3[nH]2)c1OC` (stereo unspecified), the viability decrease (inhibition) is reported as -0.2% (inactive). With `COc1ccc2cc3[n+](cc2c1OC)CCc1cc2c(cc1-3)OCO2` the viability decrease (inhibition) was 33.2% (inactive). With `CN(Cc1cc(Br)cc(Br)c1N)C1CCCCC1` the viability decrease (inhibition) was 125% (active). In the case of `O=C(NC(Cc1cc(=O)[nH]c2ccccc12)C(=O)O)c1ccc(Cl)cc1` (stereo unspecified), the viability decrease (inhibition) is reported as 22.7% (inactive). For `NC(=O)NO`, the viability decrease (inhibition) was 8.5% (inactive). For `Cc1ccc(S(=O)(=O)NC(=O)NN2CC3CCCC3C2)cc1` (stereo unspecified), the viability decrease (inhibition) was 22.3% (inactive). In the case of `OC[C@H]1O[C@@H](O[C@@H]2[C@@H](CO)O[C@](O)(CO)[C@H]2O)[C@H](O)[C@@H](O)[C@H]1O`, the viability decrease (inhibition) is reported as 86.9% (active). For `NNc1nncc2ccccc12`, the viability decrease (inhibition) was 4.9% (inactive). In the case of `CCOC(=O)C(C)(C)Oc1ccc(Cl)cc1`, the viability decrease (inhibition) is reported as 7.5% (inactive). In the case of `CC(=O)Oc1ccccc1C(=O)O`, the viability decrease (inhibition) is reported as -3.9% (inactive). With `NC(=O)c1ncn([C@@H]2O[C@H](CO)[C@@H](O)[C@H]2O)n1` the viability decrease (inhibition) was -29.6% (inactive). For `CN(C)c1ccc(C(=C2C=CC(=[N+](C)C)C=C2)c2ccc(N(C)C)cc2)cc1`, the viability decrease (inhibition) was 146% (active). For `Cn1cnc2c1c(=O)[nH]c(=O)n2C`, the viability decrease (inhibition) was -8.1% (inactive). With `COc1ccc(CCN(C)CCCC(C#N)(c2ccc(OC)c(OC)c2)C(C)C)cc1OC` (stereo unspecified) the viability decrease (inhibition) was 20.2% (inactive). For `O=c1oc2c(O)c(O)cc3c(=O)oc4c(O)c(O)cc1c4c23`, the viability decrease (inhibition) was 75.1% (active). In the case of `CN(C)CCc1c[nH]c2ccc(CS(=O)(=O)N3CCCC3)cc12`, the viability decrease (inhibition) is reported as 28.9% (inactive). With `COc1cc([C@H]2Oc3cc([C@H]4Oc5cc(O)cc(O)c5C(=O)[C@@H]4O)ccc3O[C@@H]2CO)ccc1O` the viability decrease (inhibition) was 16.2% (inactive). With `C/C=C(/C(=C/C)c1ccc(O)cc1)c1ccc(O)cc1` the viability decrease (inhibition) was 123% (active). For `O=C(O)c1cn(-c2ccc(F)cc2)c2cc(N3CCNCC3)c(F)cc2c1=O`, the viability decrease (inhibition) was -14.9% (inactive). In the case of `CN1C(C(=O)Nc2ccccn2)=C(O)c2sccc2S1(=O)=O`, the viability decrease (inhibition) is reported as 13.4% (inactive). In the case of `COC(=O)Nc1nc2ccc(S(=O)c3ccccc3)cc2[nH]1` (stereo unspecified), the viability decrease (inhibition) is reported as 96% (active). With `NCC1CCC(C(=O)O)CC1` (stereo unspecified) the viability decrease (inhibition) was 2.1% (inactive). With `NC(CO)C(=O)NNCc1ccc(O)c(O)c1O` (stereo unspecified) the viability decrease (inhibition) was 145% (active). In the case of `Nc1nc(=S)c2[nH]cnc2[nH]1`, the viability decrease (inhibition) is reported as 101% (active). For `O=c1c(-c2ccc(O)cc2)coc2cc(O)cc(O)c12`, the viability decrease (inhibition) was 94.1% (active). With `CC1(C)NC(=O)N(c2ccc([N+](=O)[O-])c(C(F)(F)F)c2)C1=O` the viability decrease (inhibition) was 18.3% (inactive). For `C1CCC(C(CC2CCCCN2)C2CCCCC2)CC1` (stereo unspecified), the viability decrease (inhibition) was 120% (active). With `N[C@@H](Cc1ccc(O)c(O)c1)C(=O)O` the viability decrease (inhibition) was 66.7% (active). In the case of `Cc1oncc1C(=O)Nc1ccc(C(F)(F)F)cc1`, the viability decrease (inhibition) is reported as 39.1% (inactive). For `NS(=O)(=O)c1cc2c(cc1Cl)NC(C(Cl)Cl)NS2(=O)=O` (stereo unspecified), the viability decrease (inhibition) was -6.6% (inactive). With `CCCOc1ccc2nc(NC(=O)OC)[nH]c2c1` the viability decrease (inhibition) was 14.3% (inactive). For `Cc1cc(C2CCCCC2)n(O)c(=O)c1`, the viability decrease (inhibition) was 108% (active). In the case of `COC(=O)[C@H](Cc1ccccc1)NC(=O)[C@@H](N)CC(=O)O` (H-Asp-Phe-OMe), the viability decrease (inhibition) is reported as -6.8% (inactive). With `CC1=CC(=O)c2ccccc2C1=O` the viability decrease (inhibition) was 122% (active). In the case of `CCOC(=O)C1=C[C@]2(CC)CCCN3CCc4c(n1c1ccccc41)[C@@H]32`, the viability decrease (inhibition) is reported as 61.3% (active).
